Drawing on the supplement of paper PMC6555819, this text covers PBM binding z-score for 40 sequences.

This assay has as its system VDR:RXRa (NR concentration 270 nM, RXRa partner concentration 90 nM). As to the kind of experiment: PBM binding z-score (relative to random genomic background probes); higher = stronger binding; sequences stand for … in GC…GCGATTGACAGCGTAGAATGAAGG
How it is done: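 Protein-binding microarray (Agilent 4x180K custom design, double-stranded 60-nt probes: 5' GC cap, 34-nt variable region, 24-nt constant primer region; full probe sequence given). Purified or IVT nuclear receptor:RXRα heterodimers (3:1 NR:RXRα, mostly 270:90 nM) or homodimers were incubated for 1 h in PBS with 2% milk and no ligand, then detected with Alexa488 antibodies. Fluorescence from o1-orientation probes (~5 replicates averaged) was converted to z-scores against 500 random hg19 background probes. Variable regions are seed direct-repeat (DR0–DR5) sites, all their single-nucleotide variants and half-site ablations.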
With TAGCCTAGGTCATGGGCGAGTATACCACGCGAAC, the PBM binding z-score was determined as 2.32. Sequence TAGCCTAGGTCAGGGGCCAGTATACCACGCGAAC came in with a PBM binding z-score of 0.706.

Take GCTAATAGTTGAAAGGGCAACCGAATGATTCTCG: the PBM binding z-score was found to be 0.767. With GCGACTGGGGCAAAGCAAGTTACCATAAGGTTGG the figure was -0.206; with CGTACGAGGGCATGAGTTGATAGCAAATGCCGAT, 1.36; with CCTGCTAGGTCAATGGTCAGCTACAGCAGCTCGC, 0.991. TAGCCTAGGTCATTGGGCCAATATAGTACGCATC returned a PBM binding z-score of 2.33.

In turn, CGTCCAAGGGCAAAGGTCAGTGAAGAGATGACGG showed a PBM binding z-score of 3.89.

For CGAACTAGGTCATCCAGGACATTGAATACATTGA, the PBM binding z-score came to 5.52.

In the case of CCTAGCAGGCCAATCTGGGTCGCTCAAGGCTTGA, the PBM binding z-score was found to be 0.301.

Sequence CTGACTGGGGCATAAGGTTACCATAAGCCAGCCC registered a PBM binding z-score of 0.451. For CTCGAAAGGTCGGTTAAGGTGAGTATACGGATAA the value was 2.03. With ACTTACGGGTCAACGAGGTTATAGGACGCGTATA the figure was 7.69; with ATAGCAAGGTGATCGTGAGGTCGTTGATACTAAC, 2.94; with GATACAGGGTCAAGGCCAGAGTCCGCGTATTGAT, 4.32.

Sequence AGAATGAGGTTATACGGAGATCAGGGAAGAAAGT registered a PBM binding z-score of 1.56.

In turn, CGTCAAAGTTCAAGGTATCGTAACAGAAAGCAGC yielded a PBM binding z-score of 3.74.

As for ATCGAAACGTCGAAGGTGAGTATACCCACCCGAA, the PBM binding z-score is -0.229.

For TCTTGTAGATCTAGCAGGTTAAGAAAGCCTGAGT, the PBM binding z-score is 0.391. For TTACCAAGGGGAAGGTCGTTGATCCCTCTGTAGA the value was 0.561.

ATATGTAGGTTATCGGGTCATTCAATTTGCGCAT registered a PBM binding z-score of 3.87. With ATCTCTAGGTAAGACTCAGATCAGTGAAGAACGC, the PBM binding z-score stood at 0.238. On to TCGAGTAGGTTACCAATGGGGCATTCCGCTTTCT, for which the PBM binding z-score was determined as 0.11. With CCTAACAGGCCAATCTGGGTCACTCAAGGCTTGA the figure was 1.04.

CGAAGTAGGTCATTGACAGGACAGTGAATAGTAA returned a PBM binding z-score of 2.62. With CCGACTGGGGCAGTAAGGTTACCATACCATCCGG the figure was 0.907; with ACTATTAGTTGAGACGAGGCCAACCGATAGGTTG, 0.333. For CCTCACGGGTCAAGGTTATAGCACGGGTGGTACG the value was 3.18; for TAGCCTAGGTCATTCAGGTGCCAGTATAGAAAGC, 3.1. For CGGCCAAGGTCAGCAGGTCAGTGAAAGCGACGTG the value was 3.8. Consider CAAACTAGGTCACGAAACGTCAAAGTCGAATGAC, for which the PBM binding z-score turned out to be 2.2. Consider TCATATTGGTAAACAGGTGAAAGTCCGTAAGTTA, for which the PBM binding z-score came to 1.08. For ACTATTAGTTGATACGAGGGCAACCGATAGGTTG the value was 0.867. For ATCTCTAGGTAAAGACAGTTCAGTGAATGCAAAT the value was 1.53; for CCTAGCAGGCCAGGGTCACTCCAGCATTTCGCTT, 2.18. Consider TCTAGTTGGTCACGGAGGTCACACAAGACGGGTA, for which the PBM binding z-score stood at 5.67. With CCTACTGGGACAAAAAGGTCATTGATGCCGATAA the figure was 4.78; with GTACCAAGGTGAATAGGACGTTGATGAGTAGGCG, -0.357; with AGAACGAGGGCACTGAGTTGATAGCACGGGTGGC, 4.52. For TAGCCTAGGTCATTGGGCCAGTATTGTACGCATC the value was 2.26.
